From PubChem BioAssay (EPA / NIEHS)
Inconclusive results are not listed. Calls of active or inactive are those of the source. Rule for the calls, unless noted: active = hit-call score of the fitted dose curve at least 0.9, where 1 is the maximum; inactive = score below 0.9.

How the values were obtained:
[1] = ATG_PBREM_CIS: Attagene CIS-FACTORIAL HepG2 Assay for human Phenobarbital-responsive Enhancer Module (PBREM) (AID 2282955); details: HepG2 PBREM cis-reporter, Attagene multiplexed transcription; actives raise or lower the signal
Procedure, shortened: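 Endogenous transcription factor activity was read from reporter transcripts in transiently transfected human HepG2 liver cells after 24 h dosing. RT-PCR products were fluorescently labelled, HpaI-cut and sized by capillary electrophoresis; activity fitted bidirectionally against DMSO baseline.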

[2] = target: Paired box protein Pax-6 (Homo sapiens) (UniProt P26367); assay: ATG_Pax6_CIS: Attagene CIS-FACTORIAL HepG2 Assay for human Paired Box 6 (PAX6) (AID 2282956); details: HepG2 CIS-FACTORIAL PAX6 reporter transcription, RNA readout; actives raise or lower the signal
Paired box protein Pax-6 (Homo sapiens), sequence (P26367 whole entry, looked up): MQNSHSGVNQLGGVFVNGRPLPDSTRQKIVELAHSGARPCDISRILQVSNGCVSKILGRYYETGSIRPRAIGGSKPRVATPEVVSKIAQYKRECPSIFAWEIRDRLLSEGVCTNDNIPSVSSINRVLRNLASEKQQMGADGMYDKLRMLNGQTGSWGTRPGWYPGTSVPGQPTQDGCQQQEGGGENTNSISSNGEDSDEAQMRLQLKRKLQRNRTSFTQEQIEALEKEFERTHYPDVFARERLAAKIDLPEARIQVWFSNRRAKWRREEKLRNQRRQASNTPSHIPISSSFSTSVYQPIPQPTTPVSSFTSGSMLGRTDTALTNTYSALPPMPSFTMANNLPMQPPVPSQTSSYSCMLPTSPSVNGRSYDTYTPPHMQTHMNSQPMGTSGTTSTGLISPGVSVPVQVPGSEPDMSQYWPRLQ
Procedure, shortened: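 Values derive from bidirectional curve fitting of reporter mRNA signal relative to DMSO. HepG2 cells bearing transfected cis-regulated MRTUs were exposed for 24 h; transcripts were read by RT-PCR and capillary electrophoresis.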

[3] = ATG_PXRE_CIS: Attagene CIS-FACTORIAL HepG2 Assay for human Pregnane X Receptor Element (PXRE) (AID 2282957); details: HepG2 Attagene CIS-FACTORIAL PXRE reporter, mRNA; actives raise or lower the signal
Procedure, shortened: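 Read-out: fluorescence of reporter-specific RT-PCR products resolved by capillary electrophoresis, fitted bidirectionally relative to DMSO. Human HepG2 liver cells carried transfected cis-promoter reporter units and were exposed to chemicals for 24 h.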

[4] = ATG_PPRE_CIS: Attagene CIS-FACTORIAL HepG2 Assay for human Peroxisome Proliferator-activated Response Element (PPRE) (AID 2282958); details: HepG2 PPRE cis-element reporter, Attagene transcription factor profiling; actives raise or lower the signal
Procedure, shortened: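 Endogenous PPRE-driven transcription is measured in HepG2 cells carrying transfected multi-reporter constructs. Reporter transcripts are quantified by RT-PCR, HpaI digestion and capillary electrophoresis 24 h after dosing. DMSO baseline, bidirectional fit.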

[5] = ATG_RORE_CIS: Attagene CIS-FACTORIAL HepG2 Assay for human RAR-related Orphan Receptor Element (RORE) (AID 2282959); details: HepG2 Attagene cis-factorial RORE reporter, mRNA; actives raise or lower the signal
Procedure, shortened: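 RORE reporter transcripts reflecting endogenous factor activity were read after 24 h compound exposure of transfected HepG2 cells, using reverse transcription, PCR, fluorescent labelling and capillary electrophoresis sizing. Gain or loss fitted against DMSO.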

[6] = ATG_Sox_CIS: Attagene CIS-FACTORIAL HepG2 Assay for human SRY-box transcription factor (SOX) (AID 2282960); details: HepG2 Attagene cis-factorial SOX reporter, mRNA; actives raise or lower the signal
Procedure, shortened: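 Reporter transcripts, measured by RT-PCR and capillary electrophoresis of labelled fragments, report endogenous SOX transcription factor activity. Transiently transfected human HepG2 cells receive chemical for 24 h; changes in either direction are fitted relative to DMSO.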

[7] = target: Transcription factor Sp1 (Homo sapiens) (UniProt P08047); assay: ATG_Sp1_CIS: Attagene CIS-FACTORIAL HepG2 Assay for human Specificity Protein 1 (Sp1) (AID 2282961); details: HepG2 Sp1 cis-reporter transcription, actives raise or lower the signal
Transcription factor Sp1 (Homo sapiens), sequence (P08047 whole entry, looked up): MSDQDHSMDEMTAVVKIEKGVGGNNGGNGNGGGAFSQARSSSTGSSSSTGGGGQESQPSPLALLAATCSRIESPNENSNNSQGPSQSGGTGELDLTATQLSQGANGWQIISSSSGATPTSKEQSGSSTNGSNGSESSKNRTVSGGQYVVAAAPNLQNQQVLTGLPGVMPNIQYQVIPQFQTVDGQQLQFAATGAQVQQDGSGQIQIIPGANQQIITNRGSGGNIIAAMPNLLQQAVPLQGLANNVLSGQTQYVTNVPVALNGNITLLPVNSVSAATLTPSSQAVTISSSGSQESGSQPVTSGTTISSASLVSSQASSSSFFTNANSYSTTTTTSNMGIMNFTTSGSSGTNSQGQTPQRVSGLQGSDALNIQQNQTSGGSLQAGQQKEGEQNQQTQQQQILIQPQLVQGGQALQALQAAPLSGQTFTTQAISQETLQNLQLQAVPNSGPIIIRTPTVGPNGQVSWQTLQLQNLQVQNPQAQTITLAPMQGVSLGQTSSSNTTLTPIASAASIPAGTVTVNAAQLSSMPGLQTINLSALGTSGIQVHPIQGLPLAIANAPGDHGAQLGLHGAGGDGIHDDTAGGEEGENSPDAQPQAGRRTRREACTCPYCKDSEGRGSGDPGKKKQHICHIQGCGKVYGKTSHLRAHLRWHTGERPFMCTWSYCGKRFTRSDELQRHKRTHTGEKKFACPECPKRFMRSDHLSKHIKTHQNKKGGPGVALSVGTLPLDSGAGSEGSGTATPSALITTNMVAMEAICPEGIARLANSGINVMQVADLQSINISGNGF
Procedure, shortened: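 Read-out is reporter transcript level, measured by RT-PCR and fluorescent capillary electrophoresis after 24 h chemical treatment. System: transiently transfected HepG2 cells reporting endogenous transcription factor activity; gain or loss fitted against DMSO baseline.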

[8] = ATG_SREBP_CIS: Attagene CIS-FACTORIAL HepG2 Assay for human Sterol Regulatory Element Binding (SREBP) (AID 2282962); details: HepG2 Attagene cis-factorial SREBP reporter, mRNA; actives raise or lower the signal
Procedure, shortened: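 Values derive from bidirectional curve fitting with DMSO as baseline. The underlying measurement is reporter mRNA from cis-element-regulated units in transiently transfected HepG2, quantified by RT-PCR and capillary electrophoresis after 24 h exposure.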

[9] = target: Signal transducer and activator of transcription 3 (Homo sapiens) (UniProt P40763); assay: ATG_STAT3_CIS: Attagene CIS-FACTORIAL HepG2 Assay for human Signal Transducer and Activator of Transcription 3 (STAT3) (AID 2282963); details: HepG2, Attagene cis-factorial STAT3 reporter transcription; actives raise or lower the signal
Signal transducer and activator of transcription 3 (Homo sapiens), sequence (P40763 whole entry, looked up, the tested form may be a part): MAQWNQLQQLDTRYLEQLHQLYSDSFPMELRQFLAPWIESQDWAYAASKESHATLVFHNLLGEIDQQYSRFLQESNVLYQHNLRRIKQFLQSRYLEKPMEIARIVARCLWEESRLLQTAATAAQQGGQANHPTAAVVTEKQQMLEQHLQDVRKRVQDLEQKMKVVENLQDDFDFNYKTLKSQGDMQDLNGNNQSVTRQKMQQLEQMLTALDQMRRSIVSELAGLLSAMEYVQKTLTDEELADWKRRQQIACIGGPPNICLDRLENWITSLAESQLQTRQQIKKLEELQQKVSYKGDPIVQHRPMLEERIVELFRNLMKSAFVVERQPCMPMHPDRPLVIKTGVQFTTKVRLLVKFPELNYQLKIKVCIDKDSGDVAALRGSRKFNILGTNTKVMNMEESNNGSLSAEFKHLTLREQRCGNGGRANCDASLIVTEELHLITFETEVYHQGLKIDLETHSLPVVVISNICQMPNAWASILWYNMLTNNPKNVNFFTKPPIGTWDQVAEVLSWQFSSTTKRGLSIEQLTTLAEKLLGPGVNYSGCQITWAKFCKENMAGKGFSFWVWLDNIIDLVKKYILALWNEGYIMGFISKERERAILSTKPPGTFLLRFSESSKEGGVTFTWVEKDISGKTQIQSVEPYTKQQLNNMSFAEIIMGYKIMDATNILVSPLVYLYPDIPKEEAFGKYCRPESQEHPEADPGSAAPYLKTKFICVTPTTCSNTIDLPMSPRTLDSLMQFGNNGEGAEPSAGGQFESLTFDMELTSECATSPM
Procedure, shortened: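 Readout: fluorescent reporter mRNA fragments resolved by capillary electrophoresis. Setup: HepG2 transfected with MRTUs reporting endogenous transcription-factor activity, dosed 24 h. Gain or loss of signal fitted bidirectionally against DMSO control.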

[10] = ATG_TA_CIS: Attagene CIS-FACTORIAL HepG2 Assay for human TA Basal Promoter (AID 2282964); details: HepG2 Attagene CIS-factorial TA basal promoter reporter; actives raise or lower the signal
Procedure, shortened: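 Read-out: fluorescent reporter-transcript fragments resolved by capillary electrophoresis after RT-PCR and HpaI digestion. Source: HepG2 cells carrying transiently transfected multi-reporter cis constructs, treated 24 h. Endpoint fitted bidirectionally relative to DMSO.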

[11] = ATG_TCF_b_cat_CIS: Attagene CIS-FACTORIAL HepG2 Assay for human T-Cell-Factor with beta-catenin (TCF/b-cat) (AID 2282965); details: HepG2 TCF/beta-catenin cis-reporter transcription, actives raise or lower the signal
Procedure, shortened: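 HepG2 cells transiently transfected with cis-promoter-driven multiplexed reporter units; reporter mRNA measured 24 h after dosing by RT-PCR, FAM labelling, HpaI digestion and capillary electrophoresis. Bidirectional fitting relative to DMSO baseline.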

[12] = ATG_TAL_CIS: Attagene CIS-FACTORIAL HepG2 Assay for human TAL Basal Promoter (AID 2282966); details: HepG2 Attagene cis-factorial TAL promoter reporter; actives raise or lower the signal;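 note: background control endpoint measuring basal TAL promoter reporter mRNA not a specific factor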
Procedure, shortened: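 HepG2, transient MRTU transfection, 24 h compound exposure; RNA → oligo(dT) RT → PCR → 6-FAM primer extension → HpaI digest → CE fluorescence. Bidirectional curve fit vs DMSO. Background-control readout.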

[13] = ATG_TGFb_CIS: Attagene CIS-FACTORIAL HepG2 Assay for human Transforming Growth Factor (TGF) (AID 2282967); details: HepG2 Attagene CIS TGFb reporter, mRNA transcription; actives raise or lower the signal
Procedure, shortened: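 Transient MRTU transfection of HepG2 (FuGene 6). Dose 24 h. TriZol RNA, oligo(dT) RT, PCR, 6-FAM primer extension, HpaI cut, CE. Bidirectional fit, DMSO = baseline.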

[14] = ATG_VDRE_CIS: Attagene CIS-FACTORIAL HepG2 Assay for human Vitamin D Receptor Element (VDRE) (AID 2282968); details: HepG2 VDRE cis-reporter transcription, actives raise or lower the signal
Procedure, shortened: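 Transient MRTU transfection of HepG2, 24 h compound exposure. Readout: reporter transcripts via RT-PCR and capillary electrophoresis, fluorescence. Bidirectional fit vs DMSO.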

[15] = target: Nuclear receptor subfamily 1 group I member 3 (Homo sapiens) (UniProt Q14994); assay: ATG_CAR_TRANS: Attagene TRANS-FACTORIAL HepG2 Assay for human Constitutive Androstane Receptor (CAR) (AID 2282969; active = hit-call score of the fitted dose curve at least 0.9, where 1 is the maximum;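 note: activators raise reporter mRNA above DMSO so AC50 marks induction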); details: HepG2 Attagene TRANS-FACTORIAL CAR reporter
Nuclear receptor subfamily 1 group I member 3 (Homo sapiens), sequence (Q14994 whole entry, looked up, the tested form may be a part): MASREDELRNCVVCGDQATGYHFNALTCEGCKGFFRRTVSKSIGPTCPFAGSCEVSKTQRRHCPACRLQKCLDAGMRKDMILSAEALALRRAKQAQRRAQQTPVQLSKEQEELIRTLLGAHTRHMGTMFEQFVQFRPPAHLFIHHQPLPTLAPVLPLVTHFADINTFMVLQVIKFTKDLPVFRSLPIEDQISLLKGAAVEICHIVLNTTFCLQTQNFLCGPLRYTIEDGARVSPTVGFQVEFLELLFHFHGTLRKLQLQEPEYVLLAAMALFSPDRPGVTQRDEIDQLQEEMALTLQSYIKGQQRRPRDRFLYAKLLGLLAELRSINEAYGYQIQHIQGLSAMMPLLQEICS
Procedure, shortened: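 Transiently transfected HepG2, multiplex TRANS reporters (CAR-Gal4 chimera driving GAL4-UAS reporter). 24 h dosing. Readout: reporter transcript by RT-PCR + capillary electrophoresis, fluorescence intensity; positive direction vs DMSO.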

[16] = target: Estrogen receptor (Homo sapiens) (UniProt P03372); assay: ATG_ERa_TRANS: Attagene TRANS-FACTORIAL HepG2 Assay for human Estrogen Receptor alpha (ERa) (AID 2282970; active = hit-call score of the fitted dose curve at least 0.9, where 1 is the maximum); details: HepG2 Attagene TRANS ERa GAL4 reporter, mRNA
Estrogen receptor (Homo sapiens), sequence (P03372 whole entry, looked up, the tested form may be a part): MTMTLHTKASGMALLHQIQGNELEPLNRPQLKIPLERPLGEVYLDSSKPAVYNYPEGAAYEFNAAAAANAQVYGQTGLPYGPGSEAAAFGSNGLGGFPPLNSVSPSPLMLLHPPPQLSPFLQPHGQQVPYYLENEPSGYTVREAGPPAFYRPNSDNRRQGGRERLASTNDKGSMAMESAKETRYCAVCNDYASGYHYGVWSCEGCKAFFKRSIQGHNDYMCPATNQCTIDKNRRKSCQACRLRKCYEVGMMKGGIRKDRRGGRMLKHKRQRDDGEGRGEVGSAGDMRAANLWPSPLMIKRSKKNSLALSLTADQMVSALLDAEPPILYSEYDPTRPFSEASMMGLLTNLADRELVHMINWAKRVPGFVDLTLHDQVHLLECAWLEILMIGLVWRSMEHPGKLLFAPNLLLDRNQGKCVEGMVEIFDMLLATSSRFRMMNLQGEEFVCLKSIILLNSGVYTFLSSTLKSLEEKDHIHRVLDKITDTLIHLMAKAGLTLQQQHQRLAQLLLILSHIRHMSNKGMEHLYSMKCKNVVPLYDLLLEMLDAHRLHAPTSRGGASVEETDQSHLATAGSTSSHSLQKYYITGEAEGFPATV
Procedure, shortened: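 Reporter mRNA induction after 24 hours, detected by fluorescent RT-PCR and capillary electrophoresis, gives the read-out. Cells are HepG2 transiently transfected with GAL4-UAS reporter transcription units responding to chimeric NR-Gal4. Activity is taken as gain of signal over DMSO baseline.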

[17] = target: X-box-binding protein 1 (Homo sapiens) (UniProt P17861); assay: ATG_Xbp1_CIS: Attagene CIS-FACTORIAL HepG2 Assay for human X-box Binding Protein 1 (XBP1) (AID 2282972); details: HepG2 XBP1 cis-element reporter, Attagene multiplex; actives raise or lower the signal
X-box-binding protein 1 (Homo sapiens), sequence (P17861 whole entry, looked up): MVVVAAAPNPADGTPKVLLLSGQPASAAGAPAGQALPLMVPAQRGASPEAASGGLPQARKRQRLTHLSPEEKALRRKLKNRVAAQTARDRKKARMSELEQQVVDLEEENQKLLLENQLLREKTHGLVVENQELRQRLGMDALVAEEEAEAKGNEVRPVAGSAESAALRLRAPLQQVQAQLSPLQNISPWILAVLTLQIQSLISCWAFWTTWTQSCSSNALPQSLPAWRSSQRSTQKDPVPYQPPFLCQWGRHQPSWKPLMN
Procedure, shortened: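 Human hepatoma HepG2, cis-element reporter system, 24 h treatment; mRNA quantified by RT-PCR/CE fluorescence; fit relative to DMSO.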

[18] = ATG_GAL4_TRANS: Attagene TRANS-FACTORIAL HepG2 Assay for GAL4 (Internal Marker) (AID 2282976; active = hit-call score of the fitted dose curve at least 0.9, where 1 is the maximum); details: HepG2 Attagene TRANS GAL4 internal marker reporter
Procedure, shortened: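 RT-PCR/capillary electrophoresis readout of reporter mRNA. HepG2, transient MRTU transfection (GAL4-UAS reporters), 24 h compound exposure. Background-control endpoint, positive direction vs DMSO baseline.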

[19] = target: Steroid hormone receptor ERR1 (Homo sapiens) (UniProt P11474); assay: ATG_ERRa_TRANS: Attagene TRANS-FACTORIAL HepG2 Assay for human Estrogen-Related Receptor alpha (ERRa) (AID 2282971; active = hit-call score of the fitted dose curve at least 0.9, where 1 is the maximum); details: HepG2 Attagene TRANS reporter, ERRa transactivation
Steroid hormone receptor ERR1 (Homo sapiens), sequence (P11474 whole entry, looked up, the tested form may be a part): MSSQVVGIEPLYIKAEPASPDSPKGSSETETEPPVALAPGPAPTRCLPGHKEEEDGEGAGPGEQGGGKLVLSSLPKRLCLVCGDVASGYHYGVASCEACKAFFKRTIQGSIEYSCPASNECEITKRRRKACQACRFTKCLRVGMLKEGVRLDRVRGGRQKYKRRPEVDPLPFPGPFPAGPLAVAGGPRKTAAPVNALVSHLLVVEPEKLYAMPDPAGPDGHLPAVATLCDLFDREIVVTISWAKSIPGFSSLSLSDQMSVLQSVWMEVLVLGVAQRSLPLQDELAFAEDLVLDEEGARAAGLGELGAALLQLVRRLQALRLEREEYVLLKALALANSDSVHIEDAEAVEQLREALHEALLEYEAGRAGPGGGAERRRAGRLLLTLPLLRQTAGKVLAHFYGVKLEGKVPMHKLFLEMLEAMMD
Procedure, shortened: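 Transfected HepG2, 24 h dosing, ERRa-Gal4 chimera driving GAL4-UAS reporter. Readout: reporter mRNA via RT-PCR plus capillary electrophoresis (fluorescence). Positive direction vs DMSO control.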

[20] = ATG_M_19_TRANS: Attagene TRANS-FACTORIAL HepG2 Assay for M19 Transcription Factor (Internal Marker) (AID 2282974; active = hit-call score of the fitted dose curve at least 0.9, where 1 is the maximum); details: HepG2 Attagene TRANS-FACTORIAL M19 internal marker reporter
Procedure, shortened: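 Background-control readout: after 24 h chemical exposure of transfected HepG2 carrying GAL4-driven reporter units, RNA was reverse-transcribed, amplified, fluorescently labeled and sized by capillary electrophoresis; gain-of-signal fit against DMSO.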

Measured: AC50

CC(=O)OCC=C(C)C
active: [3] 52.1 µM
not listed: [19] | [20]
inactive: all other assays above

OCCCc1ccccc1
not listed: [13] | [15] | [18]
inactive: all other assays above

C=CC(=O)NCOCCCC
active: [3] 36.7 µM | [14] 49.8 µM
not listed: [16] | [18] | [19] | [20]
inactive: all other assays above

O=C(Oc1ccccc1)c1ccccc1C(=O)Oc1ccccc1
active: [3] 24.6 µM
not listed: [11] | [14] | [15] | [19]
inactive: all other assays above

CC(C)c1ccc(O)c(C(C)C)c1
active: [3] 2.98 µM | [16] 33.4 µM
not listed: [18] | [19]
inactive: all other assays above

CC(C)C(=O)OCCOc1ccccc1
active: [3] 4.56 µM
not listed: [14] | [15] | [16] | [18] | [19]
inactive: all other assays above

C=CC(=O)OCCCCCCCC(C)C
active: [3] 7.99 µM | [4] 71.1 µM | [5] 100 µM | [13] 55 µM
not listed: [11] | [15] | [19] | [20]
inactive: all other assays above

C=Cc1ccc(OC(C)=O)cc1
active: [16] 31.6 µM | [17] 53.7 µM
not listed: [18] | [19] | [20]
inactive: all other assays above

CC=C(C)C(C)=O
active: [3] 8.49 µM
not listed: [14] | [15] | [16] | [19] | [20]
inactive: all other assays above

CC(=O)CCC1=C(C)CCCC1(C)C
active: [3] 4.36 µM | [16] 13 µM
not listed: [14] | [18] | [19]
inactive: all other assays above

CCC(C)C(=O)OCCc1ccccc1 (stereo not given)
not listed: [14] | [15] | [18] | [19] | [20]
inactive: all other assays above

Oc1ccc(-c2ccccc2)c(Cl)c1
active: [4] 33.4 µM | [5] 33.4 µM | [9] 54.5 µM | [16] 9.14 µM | [17] 33.4 µM
not listed: [14] | [15] | [18] | [19]
inactive: all other assays above

CCCCC(CC)COC(=O)/C=C/c1ccc(OC)cc1 (stereo not given)
active: [3] 39.4 µM
not listed: [10] | [11] | [18] | [20]
inactive: all other assays above

C=CCCCCCCCCC=O
active: [3] 100 µM | [4] 64.2 µM
not listed: [10] | [15] | [20]
inactive: all other assays above

O=C(O)CC(C(=O)O)S(=O)(=O)O (stereo not given)
not listed: [14] | [15] | [16] | [19]
inactive: all other assays above
